Results as given in PubChem BioAssay (NCATS).
Inconclusive results are not listed. Where a call stands in place of a potency, no number is given. The source made the active and inactive calls. Calls come from the whole dose curve; as a rule, active = well fitted curve in the direction sought with a large enough effect; inconclusive = small, poorly fitted or top-dose-only effect, or another doubt; inactive = no such curve, though single readings can be large; an effect the other way counts as inactive or inconclusive.

How the values were obtained:
[1] = test system: Zika virus NS2B-NS3 protease; test: Primary screen GU AMC qHTS for Zika virus inhibitors (AID 1347154); note: nearly all actives have a fitted effect of over 70% in size; note: potency is the fitted concentration of half-maximal effect
Procedure, shortened: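 Unlinked Zika NS2B hydrophilic domain/NS3 protease domain noncovalent complex (25 nM final) in 10 mM Tris-HCl pH 8.0, 0.01% Tween 20, with AMC peptide substrate. Fluorescence (ex 340, em 450 nm) change over 15 min, room temperature; percent inhibition fitted to 4-parameter Hill equation.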

[2] = Primary qHTS for small molecule stabilizers of the endoplasmic reticulum resident proteome: Secreted ER Calcium Modulated Protein (SERCaMP) assay (AID 1508630)
Procedure, shortened: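 GLuc-SERCaMP-expressing SH-SY5Y cells, pretreated 16 h with compound, are challenged with thapsigargin to empty ER calcium stores; after 4 h, coelenterazine is added directly to the medium and luminescence is imaged.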

Molecule | Potency [1] | Potency [2] | activity change, negative = inhibition [1] | activity change, negative = inhibition [2]
COc1ccc2[nH]cc(CCNC(=O)C3CC3)c2c1 | inactive | inactive |  | 
CC(N)CCCP(=O)(O)O (stereo not drawn) | inactive | inactive |  | 
COC(=O)/C=C/c1ccc(C(=O)NCC(=O)N[C@@H](CCC(=O)OC)C(=O)N[C@@H](CC(C)C)C(N)=O)cc1 | inactive | inactive |  | 
CCCCCCCCCCCCCCCCOCC(CO)OC (stereo not drawn) |  |  | 21.3% [at 6.83 µM] (inactive) | -17.7% [at 3.88 µM] (inactive)
CCCCCCCCCCOCCC(=O)O |  |  | 12.5% [at 6.83 µM] (inactive) | -6.7% [at 3.88 µM] (inactive)
CCCCCCCCCCCCCC(=O)N[C@H](C)[C@@H](O)c1ccccc1 |  |  | 6.45% [at 6.83 µM] (inactive) | -4.17% [at 3.88 µM] (inactive)
c1ccc(CN(CCN(Cc2ccccn2)Cc2ccccn2)Cc2ccccn2)nc1 | inactive | inactive |  | 
CSCC[C@H](NC(=O)[C@H](Cc1ccccc1)NC[C@@H](NC[C@@H](N)CS)C(C)C)C(=O)O | inactive | inactive |  | 
C[C@H](CCC(=O)O)C1CC[C@H]2C3CC[C@@H]4C[C@H](O)CC[C@]4(C)C3C[C@H](O)[C@]12C (stereo partly drawn) | inactive | inactive |  | 
CCCCC/C=C\CC1OC1CCCCCCCC(=O)O (stereo not drawn) |  |  | 6.59% [at 0.59 µM] (inactive) | -29.7% [at 0.478 µM] (inactive)
CC(C)C(NS(=O)(=O)c1ccc(-c2ccc(Br)cc2)cc1)C(=O)O (stereo not drawn) | inactive | inactive |  | 
CCCCCCCCCCCCCCCCOC[C@H](COP(=O)([O-])OCC[N+](C)(C)C)OC(=O)NC |  |  | 0.721% [at 6.83 µM] (inactive) | 5.26% [at 3.88 µM] (inactive)
CS/C(N)=C(C#N)/C(C#N)=C(\N)SC | inactive | inactive |  | 
C=C1CC[C@H](O)C/C1=C/C=C1\CCC[C@]2(C)C([C@H](C)CCCC(C)(C)O)CC[C@@H]12 (stereo partly drawn) | inactive | inactive |  | 
Nc1ncnc2c1ncn2C1O[C@H](COP(=O)(O)O)[C@@H](O)[C@H]1O (stereo partly drawn) | inactive | inactive |  | 
COc1ccc(CCCOC(Cn2ccnc2)c2ccc(OC)cc2)cc1 (stereo not drawn) | inactive | inactive |  | 
COc1ccc(CC(N)C(=O)NC2C(O)[C@H](n3cnc4c(N(C)C)ncnc43)O[C@@H]2CO)cc1 (stereo partly drawn) | inactive | inactive |  | 
N[C@@]1(C(=O)O)CN[C@@H](C(=O)O)C1 | inactive | inactive |  | 
CCCCCCCCCCCCCCC[C@@H](O)[C@H](CO)NC(C)=O |  |  | 7.2% [at 6.83 µM] (inactive) | -11.4% [at 3.88 µM] (inactive)
CC(=O)N[C@@H](CSC/C=C(\C)CC/C=C(\C)CC/C=C(\C)CCC=C(C)C)C(=O)O | inactive | inactive |  | 

Molecule | Potency [1] | Potency [2] | activity change, negative = inhibition [1] | activity change, negative = inhibition [2]
CCCCC/C=C\C/C=C\CCCCCCCCCC(=O)O |  |  | -1.98% [at 6.83 µM] (inactive) | -7.65% [at 3.88 µM] (inactive)
C=C1/C(=C\C=C2\CCCC3(C)C2CCC3C(C)/C=C/C(O)C2CC2)CC(O)CC1O (stereo not drawn) | inactive | inactive |  | 
CCCCC/C=C/C=C1/C(=O)C=C[C@@H]1C/C=C\CCCC(=O)O |  |  | 2.18% [at 6.83 µM] (inactive) | -9.18% [at 3.88 µM] (inactive)
COC(=O)[C@@H]1[C@H]2C[C@H]3c4[nH]c5ccccc5c4CCN3C[C@H]2CC[C@@H]1O | inactive | inactive |  | 
H-EQKQLQ-OH |  |  | 7.08% [at 6.83 µM] (inactive) | -18.8% [at 3.88 µM] (inactive)
CCCN(C/C=C/I)C1CCc2cccc(O)c2C1 (stereo not drawn) | inactive | inactive |  | 
c1ccc(-c2n[nH]c3c2oc2ccccc23)cc1 | inactive | inactive |  | 
Cc1nc(N=Nc2cc([N+](=O)[O-])ccc2Cl)c(COP(=O)(O)O)c(C=O)c1O | inactive | inactive |  | 
CCCCC/C=C\C/C=C\C/C=C\C/C=C\CCCCCC(=O)O |  |  | -5.55% [at 6.83 µM] (inactive) | 14.9% [at 3.88 µM] (inactive)
OCc1cc2c(cn1)[nH]c1ccccc12 | 26.7 µM (active) | inactive |  | 
O=C1C(Nc2ccccc2)=CC(=O)c2ncccc21 | inactive | inactive |  | 
CCCCCCCCCCCCCCCC(=O)N[C@@H](COP(=O)(O)O)C(=O)O |  |  | 6.63% [at 6.83 µM] (inactive) | 2.76% [at 3.88 µM] (inactive)
O=c1nc2ccccc2c2n1CC(CN1CCN(c3ccccc3)CC1)N2 (stereo not drawn) | inactive | inactive |  | 
NC(C(=O)O)c1cccc(O)c1 (stereo not drawn) | inactive | inactive |  | 
NCCCCCc1cnc[nH]1 | inactive | inactive |  | 
C[C@H](CCC(=O)NCCS(=O)(=O)O)C1CC[C@H]2C3CC[C@@H]4C[C@H](O)CC[C@]4(C)C3C[C@H](O)[C@]12C (stereo partly drawn) | inactive | inactive |  | 
N[C@H](C(=O)O)[C@H]1C[C@H]1C(=O)O | inactive | inactive |  | 
C[C@@](N)(C(=O)O)[C@@H]1C[C@@H]1C(=O)O | inactive | inactive |  | 
COC(=O)/C=C/c1cccc(N(Cc2ccc(-c3ccc(N(C)C)cc3)cc2)C(=O)C2CCCCC2)c1 | inactive | inactive |  | 
CCCCC/C=C\C/C=C\CCCCCCCC(=O)NCC(=O)O |  |  | 18.9% [at 6.83 µM] (inactive) | -10.8% [at 3.88 µM] (inactive)

Molecule | Potency [1] | Potency [2] | activity change, negative = inhibition [1] | activity change, negative = inhibition [2]
O=[N+]([O-])c1ccc(CSc2ncnc3c2ncn3C2OC(CO)C(O)C2O)cc1 (stereo not drawn) | inactive | inactive |  | 
CCCCC/C=C\C/C=C\C/C=C\C/C=C\CCCC(=O)O[C@H](COCCCCCCCCCCCCCCCC)COP(=O)([O-])OCC[N+](C)(C)C |  |  | 13.2% [at 6.83 µM] (inactive) | -11.5% [at 3.88 µM] (inactive)
CC(C)[C@H](O)CC[C@@H](C)C1CC[C@H]2C3CC=C4C[C@@H](O)CC[C@]4(C)C3CC[C@]12C (stereo partly drawn) | inactive | inactive |  | 
N[C@@H](Cn1c2c(c(=O)[nH]c1=O)CCC2)C(=O)O | inactive | inactive |  | 
C[C@@]12CCC[C@H]1C1CC[C@H]3C[C@H](O)CC[C@]3(C)C1CC2 (stereo partly drawn) | inactive | inactive |  | 
NS(=O)(=O)c1nn2cc(-c3ccccc3)nc2s1 | inactive | inactive |  | 
NC(N)=NCCNS(=O)(=O)c1cccc2cnccc12 | inactive | inactive |  | 
O=c1ccn([C@@H]2O[C@H](COP(=O)(O)OP(=O)(O)OP(=O)(O)O)[C@@H](O)[C@H]2O)c(=O)[nH]1 | inactive | inactive |  | 
NC(C(=O)O)C(CC(=O)O)c1ccc(Cl)cc1 (stereo not drawn) | inactive | inactive |  | 
COC(=O)[C@@H](N)CSC/C=C(\C)CC/C=C(\C)CCC=C(C)C | inactive | inactive |  | 
NC(C(=O)O)c1cc(O)cc(O)c1 (stereo not drawn) | inactive | inactive |  | 
CCCCCCCC(=O)OC[C@H](CO)OC(=O)CCCCCCC |  |  | 4.76% [at 6.83 µM] (inactive) | -8.21% [at 3.88 µM] (inactive)
Nc1ccccc1C(=O)C[C@H](N)C(=O)O | inactive | inactive |  | 
Cc1ccc2c(c1)C(=O)C1(O)CCN(c3ccccc3)C1=N2 (stereo not drawn) | inactive | inactive |  | 
NC(N)=NCCC[C@H](NC(=O)[C@@H](N)Cc1ccc(O)cc1)C(=O)O |  |  | 2.03% [at 6.83 µM] (inactive) | -11.6% [at 3.88 µM] (inactive)
CC(N)(COP(=O)(O)O)C(=O)O (stereo not drawn) | inactive | inactive |  | 
CCOC(=O)C12CC1/C(=N\O)c1ccccc1O2 (stereo not drawn) | inactive | inactive |  | 
O=[N+]([O-])c1cc2nc(O)c(O)nc2cc1[N+](=O)[O-] | inactive | inactive |  | 
CC1CCC(C(C)C)C(P(=O)(c2ccccc2)c2ccccc2)C1 (stereo not drawn) | inactive | inactive |  | 
